According to PubChem BioAssay (EPA / NIEHS):
Records with an inconclusive call do not appear. The source holds several records for some structures; these can differ, active in one and inactive in another. Active and inactive are the calls of the source. Rule for the calls, unless noted: active = hit-call score of the fitted dose curve at least 0.9, where 1 is the maximum; inactive = score below 0.9.

Experiments:
[1] = biological target: Bile acid receptor (Homo sapiens) (UniProt Q96RI1); assay: OT_FXR_FXRSRC1_1440: Odyssey Thera (OT) 24-hour HEK293T Protein-Complementation Assay for Farnesoid X receptor/SRC-1 Co-activator (AID 2283384; active = hit-call score of the fitted dose curve at least 0.9, where 1 is the maximum)
Procedure, shortened: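 Protein-fragment complementation: FXR and SRC-1 fused to reporter fragments that reassemble on interaction, read by fluorescence intensity. Human HEK293T cells measured 24 h post-dose; positive-direction fit versus DMSO.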

[2] = biological target: Peroxisome proliferator-activated receptor gamma (Homo sapiens) (UniProt P37231); assay: OT_PPARg_PPARgSRC1_0480: Odyssey Thera (OT) 8-hour Protein-Complementation Assay for Peroxisome Proliferator-activated Receptor Gamma / SRC-1 Co-activator (AID 2283387; active = hit-call score of the fitted dose curve at least 0.9, where 1 is the maximum;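 note: nuclear to cytoplasmic split Venus YFP fluorescence ratio reporting PPARg SRC-1 interaction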)
Procedure, shortened: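 Protein-fragment complementation of split Venus YFP reports PPARg/SRC-1 interaction in HEK293T (transfected 48 h before treatment), exposed 8 h. Readout: N/C fluorescence ratio at 488 nm from imaging, Draq5 for segmentation, positive fit relative to DMSO.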

[3] = biological target: Peroxisome proliferator-activated receptor gamma (Homo sapiens) (UniProt P37231); assay: OT_PPARg_PPARgSRC1_1440: Odyssey Thera (OT) 24-hour Protein-Complementation Assay for Peroxisome Proliferator-activated Receptor Gamma/ SRC-1 Co-activator (AID 2283388; active = hit-call score of the fitted dose curve at least 0.9, where 1 is the maximum;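 note: nuclear to cytoplasmic ratio of reconstituted Venus YFP fluorescence in fixed imaged cells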)
Procedure, shortened: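 Readout is the 488 nm N/C fluorescence ratio from fixed, Draq5-stained HEK293T cells after 24 h compound exposure. Cells carried transiently transfected PPARg and SRC-1 fused to Venus fragments, transfected 48 h before treatment.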

[4] = read-out: Tumor necrosis factor receptor superfamily member 6 (Homo sapiens) (UniProt P25445); assay: LTEA_HepaRG_FAS: Life Technologies and Expression Analysis (LTEA) Assay for Fas cell surface death receptor (FAS) using HepaRG (AID 2283447); settings: mRNA level, 48 h; actives raise or lower the signal
Procedure, shortened: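 Differentiated human HepaRG cells, pre-cultured 48 h, were exposed in duplicate for 48 h to 8-point half-log concentrations (top 100 uM, 0.5% DMSO) in serum-free induction medium; FAS mRNA measured by qRT-PCR, normalized to ACTB/GAPDH/POLR2A, bidirectional fit versus DMSO.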

[5] = read-out: Fatty acid synthase (Homo sapiens) (UniProt P49327); assay: LTEA_HepaRG_FASN: Life Technologies and Expression Analysis (LTEA) Assay for Fatty Acid Synthase (FASN) using HepaRG (AID 2283448); settings: mRNA level, 48 h; actives raise or lower the signal
Procedure, shortened: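 FASN transcript measured by TaqMan qRT-PCR, normalised to three housekeeping genes, after 48 h chemical exposure of HepaRG cells. Eight-point half-log series from 100 uM in 0.5% DMSO, duplicates; gain or loss fitted against vehicle.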

[6] = read-out: Cyclin D2 (CCND2), CCND2 (gene 894); assay: LTEA_HepaRG_CCND2: Life Technologies and Expression Analysis (LTEA) Assay for Cyclin D2 (CCND2) using HepaRG (AID 2283449); settings: mRNA level, 48 h; actives raise or lower the signal;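 note: CCND2 transcript measured by TaqMan qRT-PCR and normalised to three housekeeping genes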
Procedure, shortened: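 In this HepaRG study, an eight-point concentration series (max 100 uM, 0.5% DMSO) is applied for 48 h. CCND2 mRNA change is derived by qRT-PCR normalised to ACTB, GAPDH and POLR2A.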

[7] = read-out: Cyclin Dependent Kinase Inhibitor 1A (CDKN1A), CDKN1A (gene 1026); assay: LTEA_HepaRG_CDKN1A: Life Technologies and Expression Analysis (LTEA) Assay for Cyclin Dependent Kinase Inhibitor 1A (CDKN1A) using HepaRG (AID 2283450); settings: mRNA level, 48 h; actives raise or lower the signal
Procedure, shortened: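 Expression quantified by Fluidigm qRT-PCR with ACTB, GAPDH and POLR2A normalization, fitted bidirectionally against 0.5% DMSO. Cells: HepaRG, plated 48 h then treated 48 h in serum-free induction medium, top concentration 100 uM with half-log dilutions.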

[8] = read-out: Cyclin D1 (CCND1), CCND1 (gene 595); assay: LTEA_HepaRG_CCND1: Life Technologies and Expression Analysis (LTEA) Assay for Cyclin D1 (CCND1) using HepaRG (AID 2283451); settings: mRNA level, 48 h; actives raise or lower the signal
Procedure, shortened: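 Expression of CCND1 was quantified by qRT-PCR on Fluidigm arrays using ACTB, GAPDH and POLR2A as reference genes. HepaRG cultures, plated 48 h beforehand, were dosed for 48 h at up to 100 uM (half-log, 8 points) in 0.5% DMSO.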

[9] = read-out: catalase (CAT), CAT (gene 847); assay: LTEA_HepaRG_CAT: Life Technologies and Expression Analysis (LTEA) Assay for catalase (CAT) using HepaRG (AID 2283452); settings: mRNA level, 48 h; actives raise or lower the signal;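 for AC50: TaqMan qRT-PCR signal normalized to ACTB GAPDH and POLR2A housekeeping genes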
Procedure, shortened: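 Differentiated HepaRG cells in serum-free induction medium were dosed 48 h in duplicate, eight half-log concentrations from 100 uM in 0.5% DMSO. Transcript measured by TaqMan qRT-PCR, normalised to ACTB/GAPDH/POLR2A, fitted bidirectionally against DMSO.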

[10] = biological target: Retinoic acid receptor RXR-alpha (Homo sapiens) (UniProt P19793); assay: OT_NURR1_NURR1RXRa_0480: Odyssey Thera (OT) 8-hour HEK293T Protein Complementation Assay for Nurr1/retinoid X receptor (RXR) (AID 2283385; active = hit-call score of the fitted dose curve at least 0.9, where 1 is the maximum)
Procedure, shortened: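 Interaction of Nurr1 with RXRα read as reconstituted reporter fluorescence in a HEK293T fragment-complementation system, 8 h post-treatment; increase over DMSO baseline analysed.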

[11] = biological target: Retinoic acid receptor RXR-alpha (Homo sapiens) (UniProt P19793); assay: OT_NURR1_NURR1RXRa_1440: Odyssey Thera (OT) 24-hour HEK293T Protein Complementation Assay for Nurr1/retinoid X receptor (RXR) (AID 2283386; active = hit-call score of the fitted dose curve at least 0.9, where 1 is the maximum)
Procedure, shortened: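 Gain in fluorescence, fitted relative to DMSO, reflects Nurr1–RXRα association in HEK293T cells after 24 h dosing. Bait and prey are each linked to a reporter-protein fragment that reassembles on interaction.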

[12] = CEETOX_H295R_11DCORT: CeeTox H295R High-throughput Steroidogenesis Assay for 11-Deoxycortisol (11DCORT) (AID 2283432); settings: actives raise or lower the signal
Procedure, shortened: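 Human adrenal H295R cells were prestimulated with 10 uM forskolin for 48 h, then exposed to test chemical (0.1% DMSO final) for 48 h. Medium 11-deoxycortisol was quantified by MTBE extraction and HPLC-MS/MS; bidirectional fitting relative to DMSO.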

[13] = CEETOX_H295R_OHPREG: CeeTox H295R High-throughput Steroidogenesis Assay for OH-Pregnenolone (OHPREG) (AID 2283434); settings: actives raise or lower the signal
Procedure, shortened: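 Readout: HPLC-MS/MS of 17alpha-hydroxypregnenolone in medium after 48 h chemical exposure of H295R cells pretreated with forskolin. Values fitted bidirectionally relative to DMSO; chemicals reducing viability to 20–70% were retested after 10-fold dilution.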

[14] = CEETOX_H295R_OHPROG: CeeTox H295R High-throughput Steroidogenesis Assay for OH-Progesterone (OHPROG) (AID 2283435); settings: actives raise or lower the signal
Procedure, shortened: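 Medium steroid levels read by LC-MS/MS after 48 h chemical treatment (0.1% DMSO) of human adrenal H295R cells that had been forskolin-primed (10 uM, 48 h). Gain or loss fitted against DMSO; MTT cytotoxicity checked per well.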

[15] = CEETOX_H295R_ANDR: CeeTox H295R High-throughput Steroidogenesis Assay for Androstenedione (ANDR) (AID 2283436); settings: actives raise or lower the signal
Procedure, shortened: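 Steroidogenesis in H295R adrenal cells after 48 h dosing; androstenedione quantified by LC-MS/MS, with DMSO as negative control and baseline for bidirectional curve fitting.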

[16] = CEETOX_H295R_CORTIC: CeeTox H295R High-throughput Steroidogenesis Assay for Corticosterone (CORTIC) (AID 2283437); settings: actives raise or lower the signal;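 note: corticosterone secreted into medium quantified by mass spectrometry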
Procedure, shortened: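 Steps: seed H295R, adhere overnight; 10 uM forskolin 48 h; replace with chemical (0.1% DMSO) 48 h; extract medium with MTBE; quantify corticosterone by HPLC-MS/MS; score bidirectionally vs DMSO.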

[17] = CEETOX_H295R_CORTISOL: CeeTox H295R High-throughput Steroidogenesis Assay for Cortisol (AID 2283438); settings: actives raise or lower the signal;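 note: cortisol secreted into medium quantified by LC-MS/MS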
Procedure, shortened: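 Cortisol measured by HPLC-MS/MS after MTBE extraction of medium from H295R cells exposed 48 h to chemical (0.1% DMSO), following 48 h prestimulation with 10 uM forskolin. Viability assessed by MTT in the same wells.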

[18] = CEETOX_H295R_DOC: CeeTox H295R High-throughput Steroidogenesis Assay for DOC (AID 2283439); settings: actives raise or lower the signal
Procedure, shortened: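 11-Deoxycorticosterone quantified in medium by MTBE extraction and HPLC-MS/MS after 48 h chemical exposure (0.1% DMSO) of forskolin-primed (10 uM, 48 h) H295R cells. Same-well MTT viability; data fitted bidirectionally against DMSO.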

[19] = CEETOX_H295R_ESTRADIOL: CeeTox H295R High-throughput Steroidogenesis Assay for Estradiol (AID 2283440); settings: actives raise or lower the signal;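 note: estradiol secreted into medium quantified by LC-MS/MS after dansyl derivatisation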
Procedure, shortened: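 Estradiol in spent medium measured by LC-MS/MS after dansyl chloride derivatisation. Forskolin-primed (10 uM, 48 h) human adrenal H295R cells received test chemical 48 h at 0.1% DMSO; concentrations lowered until MTT viability >/=70%.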

[20] = CEETOX_H295R_PROG: CeeTox H295R High-throughput Steroidogenesis Assay for Progesterone (PROG) (AID 2283442); settings: actives raise or lower the signal
Procedure, shortened: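 Progesterone secreted by human H295R cells was measured by LC-MS/MS following 48 h chemical exposure at 0.1% DMSO, preceded by 48 h forskolin (10 uM) stimulation. Same-well MTT viability; cytotoxic concentrations diluted 10- or 100-fold and retested.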

Measured: AC50

Peroxisome proliferator-activated receptor gamma (Homo sapiens), sequence (P37231 whole entry, looked up, the tested form may be a part): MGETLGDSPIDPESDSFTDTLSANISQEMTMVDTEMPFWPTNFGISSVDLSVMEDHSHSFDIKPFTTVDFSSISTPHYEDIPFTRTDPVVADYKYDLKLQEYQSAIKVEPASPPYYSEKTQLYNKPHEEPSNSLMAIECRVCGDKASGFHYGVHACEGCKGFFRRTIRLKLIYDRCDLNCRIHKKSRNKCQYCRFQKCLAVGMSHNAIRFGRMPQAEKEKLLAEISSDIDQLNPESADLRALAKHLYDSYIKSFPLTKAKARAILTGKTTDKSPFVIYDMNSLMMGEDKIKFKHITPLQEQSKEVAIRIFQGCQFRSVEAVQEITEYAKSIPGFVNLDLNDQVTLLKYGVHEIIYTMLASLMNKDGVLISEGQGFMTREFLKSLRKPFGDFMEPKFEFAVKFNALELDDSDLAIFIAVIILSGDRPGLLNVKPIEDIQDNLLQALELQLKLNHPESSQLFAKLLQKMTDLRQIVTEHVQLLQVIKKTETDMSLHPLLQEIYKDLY
Fatty acid synthase (Homo sapiens), sequence (P49327 whole entry, looked up): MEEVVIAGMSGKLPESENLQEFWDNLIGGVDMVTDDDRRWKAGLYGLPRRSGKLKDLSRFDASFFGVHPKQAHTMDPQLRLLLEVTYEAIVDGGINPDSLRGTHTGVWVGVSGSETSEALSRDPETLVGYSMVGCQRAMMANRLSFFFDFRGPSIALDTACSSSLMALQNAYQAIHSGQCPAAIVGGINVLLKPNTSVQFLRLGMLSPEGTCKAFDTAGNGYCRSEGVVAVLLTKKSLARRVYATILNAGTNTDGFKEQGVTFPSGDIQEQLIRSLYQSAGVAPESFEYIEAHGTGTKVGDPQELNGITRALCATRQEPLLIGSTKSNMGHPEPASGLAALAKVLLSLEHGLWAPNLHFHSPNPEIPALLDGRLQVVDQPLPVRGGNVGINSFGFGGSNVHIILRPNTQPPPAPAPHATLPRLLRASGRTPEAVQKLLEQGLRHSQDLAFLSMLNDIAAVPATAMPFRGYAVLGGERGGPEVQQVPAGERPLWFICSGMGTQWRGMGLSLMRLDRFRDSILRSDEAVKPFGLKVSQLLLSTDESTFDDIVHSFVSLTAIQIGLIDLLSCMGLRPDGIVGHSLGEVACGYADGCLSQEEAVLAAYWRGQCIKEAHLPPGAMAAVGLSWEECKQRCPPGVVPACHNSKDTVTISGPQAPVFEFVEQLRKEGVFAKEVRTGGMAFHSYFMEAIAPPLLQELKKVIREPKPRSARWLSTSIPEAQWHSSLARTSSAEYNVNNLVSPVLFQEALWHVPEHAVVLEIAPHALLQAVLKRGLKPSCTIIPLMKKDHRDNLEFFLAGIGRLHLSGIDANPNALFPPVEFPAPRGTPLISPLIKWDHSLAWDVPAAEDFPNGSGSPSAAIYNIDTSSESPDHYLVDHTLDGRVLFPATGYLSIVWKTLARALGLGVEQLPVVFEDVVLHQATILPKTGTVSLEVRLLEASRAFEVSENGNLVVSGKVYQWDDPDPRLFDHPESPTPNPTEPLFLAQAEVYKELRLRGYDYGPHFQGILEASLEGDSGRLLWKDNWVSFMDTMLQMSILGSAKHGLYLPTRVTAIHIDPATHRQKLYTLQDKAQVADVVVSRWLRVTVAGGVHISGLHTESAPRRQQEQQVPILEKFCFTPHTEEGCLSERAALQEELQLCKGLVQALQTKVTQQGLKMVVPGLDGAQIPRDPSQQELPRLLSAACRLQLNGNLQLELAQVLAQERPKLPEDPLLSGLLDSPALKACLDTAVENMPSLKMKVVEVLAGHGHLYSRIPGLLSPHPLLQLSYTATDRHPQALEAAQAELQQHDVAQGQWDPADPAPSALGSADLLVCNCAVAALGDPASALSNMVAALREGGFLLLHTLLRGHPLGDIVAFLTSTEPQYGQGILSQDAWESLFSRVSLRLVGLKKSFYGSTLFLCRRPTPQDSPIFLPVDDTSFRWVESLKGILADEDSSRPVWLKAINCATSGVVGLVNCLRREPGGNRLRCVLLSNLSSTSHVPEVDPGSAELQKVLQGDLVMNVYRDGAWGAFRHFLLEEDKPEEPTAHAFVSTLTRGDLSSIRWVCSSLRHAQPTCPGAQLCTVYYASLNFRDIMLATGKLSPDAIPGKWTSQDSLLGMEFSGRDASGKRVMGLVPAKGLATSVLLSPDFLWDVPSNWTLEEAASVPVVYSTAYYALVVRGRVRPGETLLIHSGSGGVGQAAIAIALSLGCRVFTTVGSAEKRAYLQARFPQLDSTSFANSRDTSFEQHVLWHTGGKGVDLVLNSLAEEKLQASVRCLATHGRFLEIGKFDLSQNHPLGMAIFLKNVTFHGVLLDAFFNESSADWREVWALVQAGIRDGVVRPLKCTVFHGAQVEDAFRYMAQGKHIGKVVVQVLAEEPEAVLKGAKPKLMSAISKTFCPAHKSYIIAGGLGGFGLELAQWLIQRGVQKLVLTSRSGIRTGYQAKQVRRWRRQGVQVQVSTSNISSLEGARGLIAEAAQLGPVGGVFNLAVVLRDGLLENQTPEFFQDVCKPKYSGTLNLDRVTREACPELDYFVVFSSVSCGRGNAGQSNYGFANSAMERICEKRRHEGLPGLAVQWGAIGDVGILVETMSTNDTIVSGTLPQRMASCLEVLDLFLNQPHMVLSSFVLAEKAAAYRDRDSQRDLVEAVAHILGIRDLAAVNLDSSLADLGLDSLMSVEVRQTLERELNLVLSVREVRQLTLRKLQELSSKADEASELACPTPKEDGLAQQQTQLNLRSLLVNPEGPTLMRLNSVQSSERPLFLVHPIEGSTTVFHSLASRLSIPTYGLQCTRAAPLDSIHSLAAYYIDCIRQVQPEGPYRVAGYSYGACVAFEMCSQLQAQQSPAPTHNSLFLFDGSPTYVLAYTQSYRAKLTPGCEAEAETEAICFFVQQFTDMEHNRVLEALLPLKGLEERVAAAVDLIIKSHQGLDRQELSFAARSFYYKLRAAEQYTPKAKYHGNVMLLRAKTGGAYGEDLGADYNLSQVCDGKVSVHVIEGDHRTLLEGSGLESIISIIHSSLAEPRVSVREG
Retinoic acid receptor RXR-alpha (Homo sapiens), sequence (P19793 whole entry, looked up, the tested form may be a part): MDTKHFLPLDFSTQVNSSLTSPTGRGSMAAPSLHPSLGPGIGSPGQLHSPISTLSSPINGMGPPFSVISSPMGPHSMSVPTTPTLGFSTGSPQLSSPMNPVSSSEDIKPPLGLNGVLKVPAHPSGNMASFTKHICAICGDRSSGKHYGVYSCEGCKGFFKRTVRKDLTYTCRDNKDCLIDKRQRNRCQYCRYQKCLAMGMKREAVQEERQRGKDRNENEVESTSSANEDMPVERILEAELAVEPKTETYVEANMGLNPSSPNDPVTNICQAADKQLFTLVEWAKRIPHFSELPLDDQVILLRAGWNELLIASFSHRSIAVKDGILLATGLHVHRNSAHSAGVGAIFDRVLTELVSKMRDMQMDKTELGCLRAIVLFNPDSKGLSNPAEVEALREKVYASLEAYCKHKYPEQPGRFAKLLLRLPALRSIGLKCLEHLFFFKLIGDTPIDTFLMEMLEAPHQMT
Bile acid receptor (Homo sapiens), sequence (Q96RI1 whole entry, looked up, the tested form may be a part): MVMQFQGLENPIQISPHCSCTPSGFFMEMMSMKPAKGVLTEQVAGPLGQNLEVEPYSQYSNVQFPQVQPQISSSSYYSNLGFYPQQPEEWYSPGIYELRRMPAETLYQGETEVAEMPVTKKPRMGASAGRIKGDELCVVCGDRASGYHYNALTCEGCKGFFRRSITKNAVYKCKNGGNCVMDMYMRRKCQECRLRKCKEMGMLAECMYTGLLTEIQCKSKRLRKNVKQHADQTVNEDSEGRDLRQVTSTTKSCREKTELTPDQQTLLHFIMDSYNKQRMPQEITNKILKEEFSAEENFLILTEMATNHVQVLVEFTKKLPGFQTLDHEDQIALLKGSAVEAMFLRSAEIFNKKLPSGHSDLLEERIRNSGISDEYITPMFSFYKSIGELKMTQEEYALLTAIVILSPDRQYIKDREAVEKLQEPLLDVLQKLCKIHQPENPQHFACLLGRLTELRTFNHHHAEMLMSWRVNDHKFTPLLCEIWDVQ

CN1CSC(=S)N(C)C1
inactive: [1] | [2] | [3] | [4] | [5] | [6] | [7] | [8] | [9]

O=C(O)C(F)(F)C(F)(F)C(F)(F)C(F)(F)C(F)(F)C(F)(F)C(F)(F)F
active: [9] 23.3 µM
inactive: [10] | [11] | [5] | [6] | [7] | [8] | [9]

C[C@H]1[C@H](c2ccc(Cl)cc2)SC(=O)N1C(=O)NC1CCCCC1
active: [7] 71.6 µM | [9] 66.2 µM
not listed: [1] | [4] | [6] | [10]
inactive: all other assays above
